Laboratory results published in PubChem BioAssay (Tox21).
Records with an inconclusive call do not appear. Unmarked numbers belong to inactive results. Calls come from the whole dose curve; as a rule, active = well fitted cell-killing curve with a large enough effect in the repeat runs; inconclusive = weak or mixed curves; inactive = no such curve, though single readings can be large or run the other way.

Assay: qHTS assay to identify small molecule agonists of the peroxisome proliferator-activated receptor delta (PPARd) signaling pathway - cell viability counter screen (AID 743211); note: nearly all actives have a fitted effect of over 55% in size
Details: PPARd-bla HEK293H viability, CellTiter-Glo luminescence, 17 h; series mostly up to 62.6 µM; activity change, negative = cytotoxicity: at the top concentration
Description: U.S. Tox21 Program National Center for Advancing Translational Sciences [NCATS] NIH Chemical Genomics Center [NCGC] U.S. Environmental Protection Agency [EPA] National Institutes of Environmental Health Sciences [NIEHS] National Toxicology Program [NTP] U.S. Food and Drug Administration [FDA] Tox21 Assay Overview: The peroxisome proliferator-activated receptors (PPARs) are lipid-activated transcription factors of the nuclear receptor superfamily with three distinct subtypes namely PPAR alpha, PPAR delta (PPARd) and PPAR gamma. All these subtypes heterodimerizes with Retinoid X receptor (RXR) and have different physiological functions. […] To identify the compounds that activate PPAR-delta signaling, GeneBLAzer PPAR delta UAS-bla HEK293H cell line (Invitrogen, Carlsbad, CA, USA) containing a beta-lactamase reporter gene under the control of an Upstream Activator Sequence (UAS) was used to screen the Tox21 compound library. The cytotoxicity of the Tox21 compound library against the PPARd-bla cell line was tested in parallel by measuring the cell viability using CellTiter-Glo assay (Promega, Madison, WI) in the same wells.
Tox21 Assay Protocol Summary: PPARd-bla cells were dispensed at 3000 cells/6uL/well in 1536-well black wall/clear bottom plates using a Multidrop Combi (Thermo Fisher Scientific, Waltham, MA) dispenser. After the assay plates were incubated at 37 C and 5% CO2 for 5 h, 23 nL of compounds dissolved in DMSO, positive controls or DMSO only was transferred to the assay plate by a Pintool station (Kalypsys, San Diego, CA). The assay plates were incubated at 37C for 17 h. After 1 uL of LiveBLAzerTM B/G FRET substrate was added using a Bioraptr Flying Reagent Dispenser (FRD) workstation (Beckman Coulter, Indianapolis, IN, USA), the plates were incubated at room temperature for 2 h, and fluorescence intensity was measured by an Envision plate reader (PerkinElmer, Shelton, CT). For cell viability readout that measures cytotoxicity, 3 ul/well of CellTiter-Glo reagent was added into the assay plates using a Bioraptr FRD. After 30 min incubation at room temperature, the luminescence intensity in the plates was measured using a ViewLux plate reader (PerkinElmer).
% is set by controls: 0 for no effect and ±100 for the full control effect.

Row | Structure (SMILES) | activity change, negative = cytotoxicity
1 | CCCCCCCCNC | 1.54%
2 | CC(=O)OCC(=O)[C@@]1(O)CC[C@H]2[C@@H]3CCC4=CC(=O)C=C[C@]4(C)[C@@]3(F)[C@@H](O)C[C@@]21C | 5.96%
3 | O=C(O)c1ccc2cc(O)ccc2c1 | -12%
4 | CC(CC(C#N)(c1ccccc1)C(C)C)N(C)C (stereo not given) | 0.684%
5 | O=C(Cl)c1ccc(F)c(Cl)c1 | -0.279%
6 | Oc1ccc(Oc2ccccc2)cc1 | -10.1%
7 | CCC(=O)O[C@]1(C(=O)COC)[C@@H](C)C[C@H]2[C@@H]3CCC4=CC(=O)C=C[C@]4(C)C3(F)[C@@H](O)C[C@@]21C (stereo not given in full) | 3.82%
8 | CCCCC(CC)COCCC#N (stereo not given) | -4.89%
9 | O=[N+]([O-])c1ccc(Cl)cc1Cl | 2.61%
10 | Cc1c(Cl)cccc1Nc1ccccc1C(=O)O | -18.2%
11 | O=C1c2ccccc2C(=O)c2c1ccc(O)c2O | 4.57%
12 | CCc1cnc(C(=O)O)c(C(=O)O)c1 | 10.8% [at 81.1 µM]
13 | C/C(=C(\CCO)SS/C(CCO)=C(\C)N(C=O)Cc1cnc(C)nc1N)N(C=O)Cc1cnc(C)nc1N | 5.06%
14 | Cc1ccc(S(=O)(=O)NC(=O)NC2CCCC2)cc1 | 3.63%
15 | CC(C)Oc1ccccc1O | 1.6%
16 | CCCCCCCCC(=O)OCC(C)OC(=O)CCCCCCCC (stereo not given) | -7.62% [at 81.1 µM]
17 | Cc1c(Cl)cccc1[N+](=O)[O-] | -0.335%
18 | O=C(OCCN1CCOCC1)c1cccnc1Nc1cccc(C(F)(F)F)c1 | -9.29%
19 | CC/C=C/CCO | -5.45% [at 81.1 µM]
20 | C[Si](C)(C)O[Si](C)(C)O[Si](C)(C)C | -1.27%

Row | Structure (SMILES) | activity change, negative = cytotoxicity
21 | O=c1c2ccccc2oc2ccccc12 | 13.4%
22 | CCCCOc1ccc(N)cc1 | 8.34%
23 | CCC(=O)O[C@@H]1C[C@H]2CC[C@]1(C)C2(C)C | 5.56%
24 | CCCCOC(=O)CC#N | -3.38% [at 81.1 µM]
25 | COc1ccc(CN(CCN(C)C)c2ncccn2)cc1 | -4.49%
26 | C=C(C)C(=O)OCCCCCCCCCCOC(=O)C(=C)C | -0.226%
27 | O=C(N[C@@H](Cc1ccccc1)[C@@H](O)C(=O)N1C[C@@H](O)[C@@H](O)C1)c1cc2cc(Cl)ccc2[nH]1 | -19.9%
28 | Cc1cc(SC2=C(O)C[C@@](CCc3ccc(N)cc3)(C(C)C)OC2=O)c(C(C)(C)C)cc1CO | 2.2%
29 | C[C@H]1C[C@H]2[C@@H]3CCC4=CC(=O)C=C[C@]4(C)[C@@]3(F)[C@@H](O)C[C@]2(C)[C@@]1(O)C(=O)COP(=O)(O)O | 4.79%
30 | CCCCCCCCCCCCCCCCC(=O)O | 11.4%
31 | Sc1nc(S)nc(S)n1 | 3.33%
32 | CC(C(=O)O)c1ccc(/C=C2\CCCCC2=O)cc1 (stereo not given) | 1.41%
33 | CCCc1ccc(OC)cc1 | 3.25% [at 81.1 µM]
34 | N#C[C@@H]1CC(F)(F)CN1C(=O)CNC1CC2CCC(C1)N2c1ncccn1 (stereo not given in full) | -5.77%
35 | NC(=O)c1ccccc1 | 6.45% [at 81.1 µM]
36 | C[C@]12CCC(=O)C=C1[C@@H]1C[C@@H]1[C@H]1[C@@H]3[C@@H]4C[C@@H]4[C@@]4(CCC(=O)O4)[C@@]3(C)CC[C@@H]12 | -7.64%
37 | O=C(c1ccco1)N1CCNCC1 | 2.21%
38 | Cc1ccc2c(Cl)cc(Cl)c(O)c2n1 | 2.02%
39 | O=C(Nc1ccc2c(c1)Cc1ccccc1-2)C(F)(F)F | 2.06%
40 | COc1cccc([C@H](O)C2CCN(CCc3ccc(F)cc3)CC2)c1OC | -9.94%
